Screens: PubChem BioAssay, National Center for Advancing Translational Sciences (NCATS)
The sample as a whole holds a higher share of hits than the screen did.
FBPA Giardia inh: inhibitors of Giardia lamblia fructose-1,6-bisphosphate aldolase; Potency, µM (titrated, usually from 59.6 µM), for the others: top-dose activity, negative = inhibition, actives largely listed as inhibitors; purified Giardia FBPA; A8B2U2; AID 2451; 0.71% of 290,000 active; also: potency is read from the fitted curve at half-maximal effect; % is scaled to controls: 0 for no effect and ±100 for the full control effect; nearly all actives have a fitted effect of over 55% in size
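40 nM FBPA preincubated 10 min at RT with compound (up to 57.5 uM final), then substrate plus GAPDH/TPI/NAD/arsenate coupling and diaphorase/resazurin added. Fluorescence read after 20 min at RT, 525/598 nm.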
LmPK inh: blocks Leishmania mexicana pyruvate kinase activity; Q27686; purified LmPK, Kinase-Glo ATP luminescence, 1 h; Potency, µM (series often up to 57.5 µM), for the others: at the top dose activity change, negative = inhibition, hits mostly inhibitors; 0.37% of 290,000 active; also: potency is read from the fitted curve at half-maximal effect; % is scaled to controls: 0 for no effect and ±100 for the full control effect
Target sequence (Q27686 whole entry, looked up): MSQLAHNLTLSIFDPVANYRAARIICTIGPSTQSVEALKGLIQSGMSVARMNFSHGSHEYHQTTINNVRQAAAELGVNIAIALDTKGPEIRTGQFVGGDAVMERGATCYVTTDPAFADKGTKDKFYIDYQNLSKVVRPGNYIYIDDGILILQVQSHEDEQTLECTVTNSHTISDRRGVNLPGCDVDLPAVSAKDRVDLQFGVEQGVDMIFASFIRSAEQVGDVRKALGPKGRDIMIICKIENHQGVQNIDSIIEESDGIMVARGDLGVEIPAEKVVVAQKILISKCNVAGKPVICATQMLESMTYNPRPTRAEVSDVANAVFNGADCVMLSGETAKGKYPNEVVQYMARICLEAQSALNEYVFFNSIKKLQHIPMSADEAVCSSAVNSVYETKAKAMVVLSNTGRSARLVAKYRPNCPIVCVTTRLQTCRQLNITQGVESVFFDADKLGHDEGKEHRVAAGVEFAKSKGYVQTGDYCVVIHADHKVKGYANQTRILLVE
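ATP generated from ADP (0.1 mM) and PEP (0.5 mM) by 0.1 nM LmPK over 1 h at room temperature (pH 7.2 imidazole buffer) was detected by coupled luciferase luminescence. Values were normalized to uninhibited and no-enzyme wells.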
Cycloheximide cs: affects cycloheximide protein synthesis inhibition readout, counter-screen. cell reporter, cycloheximide protein synthesis inhibition counterscreen. max response, %. 12% of 300,000 active. AID 2314; in the data active = max response mostly above about 13%, no sharp cut-off; inactive = mostly below about 14%; also: read at 38.3 µM for the half of the compounds with a filed dose; 0% is about no effect
TbPYK inhibitor: blocks Trypanosoma brucei pyruvate kinase. 0.12% of 410,000 active. AID 624173. Q57TT1. Potency, µM (series often up to 76.8 µM), inactives show at the highest dose activity, negative = inhibition, hits mostly inhibitors. TbPYK enzyme, Kinase-Glo Plus ATP luminescence, 45 min; also: potency is read from the fitted curve at half-maximal effect; % is scaled to controls: 0 for no effect and ±100 for the full control effect; nearly all actives have a fitted effect of over 50% in size
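Glycolytic pyruvate kinase of T. brucei was incubated with substrate, test compound and 130 uM ADP for 45 minutes at room temperature. Luminescent Kinase-Glo Plus signal was measured after 10 minutes.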
RE007 growth inh: less growth of the S. pombe RE007 Vpr strain; 0.21% of 360,000 active; AID 651644; Potency, µM (titrated, usually from 92.2 µM), for inactives: top-dose activity change, negative = less growth, most hits filed as inhibitors; S. pombe RE007 Vpr strain, BacTiter-Glo ATP luminescence, 24 h; active = well fitted falling curve with a large enough effect; inconclusive = small, poorly fitted or top-dose-only effect; inactive = no such curve, though single readings can be large or run the other way; also: potency is read from the fitted curve at half-maximal effect; % is scaled to controls: 0 for no effect and ±100 for the full control effect; nearly all actives have a fitted effect of over 50% in size
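Fission yeast strain RE007, carrying one chromosomally integrated HIV-1 vpr copy, was seeded at OD 0.01 in PMG+AL medium with 23 nL pinned compound. After 24 h at 30 °C and 99% humidity, viability was read by BacTiter-Glo luminescence.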
Shiga inhibitor: inhibitors of Shiga toxin in Vero cells; Vero cells, Shiga toxin protein synthesis inhibition reporter; inhibition, % at 38.7 µM; 9.2% of 290,000 active; in the data active = inhibition mostly above about 28%, no sharp cut-off; inactive = mostly below about 43%; also: 0% is about no effect
* marks the source's active call; other numbers are inactive results; ? = inconclusive; nt = not tested or not shown. Unless noted, calls follow the shape of the dose curve; as a rule, active = well fitted curve in the direction sought with a large enough effect; inconclusive = small, poorly fitted or top-dose-only effect, or another doubt; inactive = no such curve, though single readings can be large; an effect the other way counts as inactive or inconclusive.

SMILES	FBPA Giardia inh	LmPK inh	Cycloheximide cs	TbPYK inhibitor	RE007 growth inh	Shiga inhibitor
Cc1ccccc1NC(=O)Cn1c(=O)n(Cc2ccco2)c(=O)c2cccnc21	nt	nt	nt	-2%	nt	nt
Cc1ccc(N2C(=O)NC(=O)/C(=C\C=C\c3ccco3)C2=O)cc1	-4%	10%	61*	-28%	15%	56*
Cc1cccc(CC(=O)NCC2CCCCC2)c1	10%	-5%	31*	2%	11%	93*
COc1cc(Cl)c(C)cc1NC(=O)c1sc2nc(C)cc(C)c2c1N	nt	nt	nt	-1%	nt	nt
CCOC=C1SC(=S)N(c2ccccc2OC)C1=O	nt	nt	nt	3%	-17%	nt
COc1ccc(OC)c(CNc2ncnc3onc(-c4ccc(Cl)cc4)c23)c1	nt	nt	nt	-5%	nt	nt
Cc1ccc(S(=O)(=O)N2CCOCC2)cc1C(=O)Nc1nc2ccccc2[nH]1	-13%	1%	18*	1%	-2%	13
O=S(=O)(c1ccc(NC(=S)Nc2ccc3c(c2)OCO3)cc1)N1CCOCC1	-8%	0%	37*	-15%	nt	64*
Cc1cc(NC(=O)c2sc(Nc3ccc(F)cc3)nc2N)no1	-7%	4%	28*	-3%	1%	103
COc1ccc(Nc2oc(-c3ccc(COc4ccccc4C)o3)nc2C#N)cc1	nt	nt	nt	-5%	nt	nt
Cc1ccccc1NC(=O)N1CCCC(c2nc(-c3ccc(C(C)C)cc3)no2)C1 (configuration not stated)	2%	6%	26*	2%	7%	-1
Cc1cccc(Oc2coc3cc(OC(=O)c4cccs4)ccc3c2=O)c1	0%	0%	29*	6%	-5%	50*
CC(=O)Nc1ccc(NC(=O)c2ccccc2C)cc1	3%	3%	13	-2%	7%	24
CN(Cc1ccc(Cl)cc1)C(=O)c1ccccc1SCC(=O)N1CCCC1	nt	nt	nt	-3%	-9%	nt
CCOc1ccc(-c2nc(SC(C(C)=O)C(=O)N(C)C)c3c(=O)n(C)c(=O)n(C)c3n2)cc1 (configuration not stated)	nt	nt	nt	-11%	nt	nt
CCN1CCN(Cc2ccc(NC(=O)Nc3ccc(SC)cc3)cc2)CC1	7%	-1%	44*	1%	7%	58*
Cc1ccc(NC(=O)Cn2cc(C(=O)C3CC3)c3ccccc32)cc1C	nt	nt	nt	-1%	nt	nt
O=C(NCCCN1CCCC1=O)c1cc2c(s1)CCCCC2	3%	-1%	49*	6%	8%	73*
COc1cccc([C@@H]2Oc3ccc(Br)cc3C(=O)[C@H]2OC(=O)N[C@H]2CCCc3ccccc32)c1	2%	nt	nt	nt	nt	nt
CC(=O)NC1Sc2ccccc2N=C1c1ccccc1 (configuration not stated)	-18%	?	43*	?	-20%	111*
c1cc(-c2nc3cc(Cc4ccc5oc(-c6ccncc6)nc5c4)ccc3o2)ccn1	6%	0%	-3	nt	nt	-5
O=C1CC(NN2CCCCC2)C(=O)N1c1ccccc1 (configuration not stated)	-5%	-5%	13*	0%	-20%	61
O=C(COC(=O)c1cnccn1)c1ccc2ccccc2c1	-1%	1%	6	0%	-27%	12
C=CCn1c(C(O)c2ccccc2)nc2ccccc21 (configuration not stated)	14%	-2%	16*	2%	9%	nt
O=C(COC(=O)c1ccccc1F)NC1CC1	nt	nt	nt	-3%	2%	nt
SMILES	FBPA Giardia inh	LmPK inh	Cycloheximide cs	TbPYK inhibitor	RE007 growth inh	Shiga inhibitor
Oc1ccc(O)c(/C(=N/Nc2ccccc2)c2ccccc2)c1	-11%	-5%	27*	nt	nt	17
CC1=NN(c2ccccc2)C(=O)C1N=Nc1ccccc1 (configuration not stated)	?	5%	21*	-3%	0%	109*
Fc1ccccc1NC(=S)Nc1ccc(CN2CCOCC2)cc1	-6%	-1%	23*	-4%	20%	66*
Cc1ccc(-n2sc3cc(F)ccc3c2=O)c(C)c1	nt	nt	nt	10µM*	11µM*	nt
Cc1cc(C(F)(F)F)n2ncc(-c3ccc(F)cc3)c2n1	6%	-7%	6	-13%	6%	2
COc1ccc(-c2cc(C(F)(F)F)nc(SCCC(=O)Nc3ccc(NC(C)=O)cc3)n2)cc1	nt	nt	nt	-8%	nt	nt
COc1cccc(CNC(=O)CSc2ncc3c(n2)-c2cc(Cl)ccc2N(C)S3(=O)=O)c1	nt	nt	nt	-1%	nt	nt
NC(=O)NCCCC(=O)OCC(=O)c1ccc2ccccc2c1	0%	5%	21*	0%	-8%	23
COC(=O)c1sc(N2C(=O)C(O)=C(C(=O)c3ccc(C)o3)C2c2ccc([N+](=O)[O-])cc2)nc1C (configuration not stated)	nt	-20%	39*	3%	-17%	69*
CCn1c(C)nc2cc(C(=O)NN=Cc3ccccc3OC(F)F)ccc21	nt	nt	nt	-8%	-1%	nt
CC(=O)C1=CCC(c2ccccc2)N(S(=O)(=O)c2ccc(Cl)cc2)C1 (configuration not stated)	nt	nt	nt	1%	-3%	nt
N#CC1=C2C=Cc3ccccc3N2CCCC1=O	-12%	-27%	33*	-3%	-17%	45*
O=[N+]([O-])c1cc(Cl)ccc1-c1nc(-c2ccncc2)no1	2%	0%	19	1%	1%	42*
O=C(OCC(=O)N1CCC(Cc2ccccc2)CC1)c1ccccc1	4%	-4%	55*	0%	12%	79*
COCC(=O)Nc1c(C(=O)Nc2ccc3c(c2)OCO3)oc2ccccc12	-2%	0%	7	2%	0%	11
Cc1cccc(NC(=O)CN2C(=O)CCc3ccccc32)c1C	nt	nt	nt	-1%	nt	nt
CN(C)S(=O)(=O)c1cccc(C(=O)Nc2ccccc2[N+](=O)[O-])c1	1%	1%	18*	10%	4%	51*
Cc1ccc(NC2c3ncccc3C(=O)N2c2ccccc2C)cc1C (configuration not stated)	-20%	-2%	22*	?	-16%	72*
CN(C)c1ccc(NC(=O)c2ccc(COc3cccc(Cl)c3)o2)cc1	-24%	0%	55*	-8%	?	77*
COc1ccccc1/C=N/n1nnnc1N	-2%	1%	2	-22%	-3%	19
CCOc1nc(-c2ccccc2)ccc1-c1noc(-c2cccs2)n1	0%	3%	-3	0%	0%	-7
COc1ccc(-c2nnc(SCc3nc4ccccc4s3)n2C(C)C)cc1	-3%	-10%	28*	-14%	-12%	86*
COC(=O)c1ccccc1NCC(=O)c1ccc(OC)cc1	1%	-10%	12	-8%	7%	34
O=C(NCc1cccs1)c1ccc(N2CCCCC2)nc1	-9%	-7%	53*	6%	3%	112*
COc1ccc(C(=O)NC2CCSc3ccccc32)cc1 (configuration not stated)	nt	-7%	19*	3%	7%	35*
COc1ccc(CNCCSc2nnnn2-c2ccccc2)cc1	nt	nt	nt	1%	nt	nt
Cc1cc(C(=O)COC(=O)c2ccc[nH]c2=O)c(C)n1C	6%	0%	9	2%	6%	17
O=C1CN(S(=O)(=O)c2c(F)cccc2F)CCN1S(=O)(=O)c1ccc2c(c1)OCCO2	nt	nt	-2	nt	nt	-3
